Results published in the supplement of paper PMC11624193, “Coupling cellular drug-target engagement to downstream pharmacology with CeTEAM” (Nature Communications, 2024).
Where a name gives a salt, the structure may show the parent alone. Unmarked numbers belong to inactive results.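 How the source made its calls: active = log2 fold change beyond 2 SD from the library mean after excluding viability outliers; inactive = within 2 SD.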

These compounds were tested against PARP1 L713F-nLuc biosensor (HCT116) (UniProt P09874) (assay: PARP1 L713F-nLuc/akaLuc ratio relative to DMSO control (biosensor stabilization) (fold change); higher = more PARP1 biosensor stabilization (target engagement / stabilizer), active = hit call of the paper). Conditions: stock concentration (mM; final µM = stock mM x 1): 10; 24 h.
Sequence of PARP1 L713F-nLuc biosensor (HCT116) (P09874 whole entry L713F, looked up): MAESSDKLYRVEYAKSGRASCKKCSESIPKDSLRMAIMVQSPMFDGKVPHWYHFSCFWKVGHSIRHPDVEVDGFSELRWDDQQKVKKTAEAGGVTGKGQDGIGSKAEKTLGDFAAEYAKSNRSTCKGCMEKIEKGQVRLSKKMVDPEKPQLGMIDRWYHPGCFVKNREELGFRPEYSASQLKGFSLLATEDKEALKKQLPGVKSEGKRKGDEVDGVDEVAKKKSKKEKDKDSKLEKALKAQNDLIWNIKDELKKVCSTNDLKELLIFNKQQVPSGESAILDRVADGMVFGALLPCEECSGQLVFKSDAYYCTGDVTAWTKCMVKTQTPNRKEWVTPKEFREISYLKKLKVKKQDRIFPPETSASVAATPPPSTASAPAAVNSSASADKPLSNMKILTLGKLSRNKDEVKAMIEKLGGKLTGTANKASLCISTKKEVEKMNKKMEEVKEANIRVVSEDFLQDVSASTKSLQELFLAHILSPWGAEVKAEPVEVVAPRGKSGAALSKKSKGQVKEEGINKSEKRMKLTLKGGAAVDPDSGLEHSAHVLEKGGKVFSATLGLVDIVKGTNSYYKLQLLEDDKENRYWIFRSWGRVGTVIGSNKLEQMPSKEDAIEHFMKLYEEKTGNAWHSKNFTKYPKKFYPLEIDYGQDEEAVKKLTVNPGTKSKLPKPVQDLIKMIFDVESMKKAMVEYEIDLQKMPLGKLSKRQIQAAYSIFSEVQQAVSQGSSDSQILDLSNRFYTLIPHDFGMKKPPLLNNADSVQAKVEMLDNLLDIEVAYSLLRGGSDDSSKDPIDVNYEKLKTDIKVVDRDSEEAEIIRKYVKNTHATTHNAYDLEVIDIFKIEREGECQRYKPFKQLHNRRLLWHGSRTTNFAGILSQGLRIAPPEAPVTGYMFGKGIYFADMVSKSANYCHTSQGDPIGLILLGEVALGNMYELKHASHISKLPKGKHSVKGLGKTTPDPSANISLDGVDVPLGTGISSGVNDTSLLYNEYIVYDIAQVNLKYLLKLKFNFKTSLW

SMILES	PARP1 L713F-nLuc/akaLuc ratio
O=C(O)CNC(=O)c1c(O)c2ccccc2n(OCC2CC2)c1=O [Desidustat]	0.943
C[C@@H](NC(=O)c1ncnc(N)c1Cl)c1ncc(C(=O)Nc2cc(C(F)(F)F)c(Cl)cn2)s1	0.886
NC(=O)c1cccc2cn(-c3ccc([C@@H]4CCCNC4)cc3)nc12 [Niraparib (R-enantiomer)]	8.24 (active)
N#CC[C@H](C1CCCC1)n1cc(-c2ncnc3[nH]ccc23)cn1 [Ruxolitinib]	0.544
C=C1CCC[C@]2(C)C=C3OC(=O)C(C)=C3C[C@@H]12 [Atractylenolide I]	0.934
O=C(O)CNC(=O)c1ncc(-c2cccc(F)c2)cc1O	0.618
NC(=O)N1CCC(CC(=O)N2CCC([C@H]3c4ncc(Br)cc4CCc4cc(Cl)cc(Br)c43)CC2)CC1 [Lonafarnib]	1.59
Cn1c(Nc2ccc(C(F)(F)F)cc2)nc2cc(Oc3ccnc(-c4ncc(C(F)(F)F)[nH]4)c3)ccc21	0.546
Nc1[nH]c(=O)nc2c1ncn2[C@@H]1O[C@H](CO)[C@@H](O)[C@H]1O [Crotonoside]	0.835
COc1ccccc1C(=O)Nc1cc2c(cc1N1CCCC1)n(C)c(=O)n2C	0.797
CCN(c1cc(-c2ccc(CN3CCOCC3)cc2)cc(C(=O)NCc2c(C)cc(C)[nH]c2=O)c1C)C1CCOCC1 [Tazemetostat]	0.962
Cc1[nH]n(-c2ccccc2)c(=O)c1N=Nc1ccc(N2CCOCC2)cc1	1.04
COc1cc2c(cc1OCCCN1CCCC1)N=C(N)C21CCC1	0.685
O[C@@H]1CO[C@H]2[C@@H]1OC[C@H]2Oc1nc2nc(-c3ccc(-c4ccccc4)cc3)c(Cl)cc2[nH]1	0.439
O=c1oc2cc(O)ccc2c2ccccc12 [Urolithin B]	0.914
COc1ccc2c(c1)c(C(=O)Nc1cc(C(=O)OC(C)(C)C)ccc1F)cn2C(C)=O	0.714
CC(=O)O[C@H]1C(=O)[C@@]2(C)[C@H]([C@H](OC(=O)c3ccccc3)[C@]3(O)C[C@H](OC(=O)[C@H](O)[C@@H](NC(=O)c4ccccc4)c4ccccc4)C(C)=C1C3(C)C)[C@]1(OC(C)=O)CO[C@@H]1C[C@@H]2O [Paclitaxel]	2.97 (active)
Cc1nn2c([nH]c(=O)c3cccnc32)c1C#N	0.851
CNCc1ccc(-c2[nH]c3cc(F)cc4c3c2CCNC4=O)cc1 [Rucaparib]	5.36 (active)

SMILES	PARP1 L713F-nLuc/akaLuc ratio
O=S(=O)(c1cccc2cnccc12)N1CCNCC1	0.882
CO[C@H]1C[C@@H]2CC[C@@H](C)[C@@](O)(O2)C(=O)C(=O)N2CCCC[C@H]2C(=O)O[C@H]([C@H](C)C[C@@H]2CC[C@@H](O)[C@H](OC)C2)CC(=O)[C@H](C)/C=C(\C)[C@@H](O)[C@@H](OC)C(=O)[C@H](C)C[C@H](C)/C=C/C=C/C=C/1C [Rapamycin (Sirolimus)]	0.6
Clc1cc2c(NC3CCCC3)nnc(-c3ccncc3)c2cc1Cl	0.888
O=C(Nc1ccc2c(O)cc(S(=O)(=O)O)cc2c1)Nc1ccc2c(O)cc(S(=O)(=O)O)cc2c1 [AMI-1 (free acid)]	1.04
NC(=O)c1cccc(N)c1 [3-Aminobenzamide]	0.995
Nc1ncn([C@@H]2O[C@H](CO)[C@@H](O)[C@H]2O)c(=O)n1 [5-Azacytidine]	2.35
COc1cc2nccc(Oc3ccc(NC(=O)NC4CC4)c(Cl)c3)c2cc1C(N)=O [Lenvatinib (E7080)]	0.673
COc1c(O)cc2oc(-c3ccc(O)cc3)cc(=O)c2c1O [Hispidulin]	0.723
Cc1c(C(=O)Nc2ccc(N3C[C@@H](C)O[C@@H](C)C3)nc2)cccc1-c1ccc(OC(F)(F)F)cc1 [Sonidegib (Erismodegib, NVP-LDE225)]	0.652
O=C1/C(=C/c2ccc(O)c(Br)c2)CN(Cc2ccccc2)C/C1=C\c1ccc(O)c(Br)c1	0.985
Clc1ccc(Nc2nnc(Cc3ccncc3)c3ccccc23)cc1 [Vatalanib (PTK787) 2HCl]	0.831
COc1cc2c(NC3CCN(C)CC3)nc(N3CCCN(C)CC3)nc2cc1OCCCN(C)C	0.782
CCN(CC)Cc1cc(Nc2ccnc3cc(Cl)ccc23)ccc1O [Amodiaquine (dihydrochloride)]	1.11
NC(=O)C1CCCc2c1[nH]c1ccc(Cl)cc21 (configuration not stated) [Selisistat]	0.963
COc1c(O)cc2oc(-c3ccccc3)cc(=O)c2c1O [Oroxylin A]	0.838
COc1cc2onc(C)c2cc1NS(=O)(=O)c1cc(Br)ccc1OC	0.95
CO[C@@H](C(=O)N1Cc2[nH]nc(NC(=O)c3ccc(N4CCN(C)CC4)cc3)c2C1)c1ccccc1	0.781
CN(C)CCOc1ccc(/C(=C(/CCCl)c2ccccc2)c2ccccc2)cc1 [Toremifene Citrate]	0.791
